Only some compounds are listed: those with a hit (about 0.97% of all), similar ones and a draw of the others.
PI4K2A block – qHTS for small molecular inhibitors of PI4K2A | Phosphatidylinositol 4-kinase type 2-alpha (Homo sapiens), Q9BTU6 | purified PI4K2A, ADP-Glo luminescence, 1 h; active compounds read low | activity change, negative = inhibition, % at 76.9 µM | actives 0.13% (n = 420,000) | AID 1346378, 2018; in the data active = activity change below about -50%; inconclusive = mostly about -30% to -49%;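 note: -100% = wells without enzyme as full effect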
Target sequence (Q9BTU6 whole entry, looked up): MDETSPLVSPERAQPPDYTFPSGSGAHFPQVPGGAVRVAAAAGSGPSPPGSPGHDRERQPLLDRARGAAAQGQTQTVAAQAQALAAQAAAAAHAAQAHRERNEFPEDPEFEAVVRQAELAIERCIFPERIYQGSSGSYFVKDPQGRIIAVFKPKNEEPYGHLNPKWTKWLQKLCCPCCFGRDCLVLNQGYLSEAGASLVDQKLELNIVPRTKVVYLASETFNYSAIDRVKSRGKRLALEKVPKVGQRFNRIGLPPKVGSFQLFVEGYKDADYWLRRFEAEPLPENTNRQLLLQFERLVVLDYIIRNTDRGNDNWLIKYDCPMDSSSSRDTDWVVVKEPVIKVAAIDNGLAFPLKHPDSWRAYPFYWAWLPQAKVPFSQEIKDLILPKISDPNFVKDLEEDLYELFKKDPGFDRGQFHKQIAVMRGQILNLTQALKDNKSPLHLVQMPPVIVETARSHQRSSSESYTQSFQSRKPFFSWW
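PI4K2A activity was measured by ADP-Glo luminescence: enzyme (4 ug/mL stock) and phosphatidylinositol (1.2 mM stock) in Tris pH 7.5/MgCl2/EGTA/Triton X-100 buffer were reacted with ATP (300 microM stock) for one hour at ambient temperature.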
CCT modulator – High-Throughput Screening for Modulators of Cytosolic Chaperonin Activity | actives 0.3% (n = 360,000) | purified chaperonin ATPase assay, HTRF ADP detection, 30 min | activity change, % (test concentration not listed), hits read low | AID 651819, 2012; in the data active = activity change below about -30%
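Enzyme 40 or 20 nM (batch-dependent) in Tris pH 7.4/KCl/MgCl2/DTT; cpd 76 uM single point; ATP 10 uM; 30 min 37 °C; Transcreener ADP HTRF detection, 30 min RT; ratio 665/615.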
Eya2 inh – qHTS Assay for Inhibitors of the Phosphatase Activity of Eya2; Protein phosphatase EYA2 (Homo sapiens), O00167; recombinant Eya2, OMFP fluorescence dephosphorylation (OMFP is methylfluorescein phosphate); Potency, µM (highest dose often 76.9 µM), for inactives: at the highest dose activity, negative = inhibition, usual class: inhibitors; actives 0.006% (n = 330,000); AID 488837, 2010; active = well fitted inhibition curve with a large enough effect; inconclusive = small, poorly fitted or top-dose-only effect, or effect the other way; note: potency is the fitted concentration of half-maximal effect
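Eya2 (0.2 uM) preincubated 10 min at ambient with compound, then OMFP substrate added at 50 uM; 10 min reaction in 50 mM HEPES pH 7.5, 50 mM NaCl, 5 uM MgCl2, 0.05% BSA, 1 mM DTT. Fluorescence read at Ex 485/Em 525 nm.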
Six1-Eya2 inh – qHTS Assay for Inhibitors of the Six1/Eya2 Interaction; activity change, % (no concentration beside the values); AID 651725, 2012; actives 0.56% (n = 360,000); Homeobox protein SIX1 (Homo sapiens) + Protein phosphatase EYA2 (Homo sapiens), …; AlphaScreen GST-Six1/His-Eya2 binding, biochemical; active compounds read low
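AlphaScreen luminescence read after one hour at 37 °C in darkness. Pin-transferred compounds met GST-Six1 and His-Eya2 protein (5X stock 250 nM/500 nM) plus glutathione donor and Ni-chelate acceptor beads (5X, 50 ug/mL).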
CtBP-E1A inh – qHTS Assay for Inhibitors of the CtBP/E1A Interaction | CtBP / adenovirus E1A interaction (AlphaScreen) | AlphaScreen GST-E1A/His-CtBP binding, 1536-well; active compounds read low | activity change, % (test concentration not listed) | actives 0.49% (n = 340,000)
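AlphaScreen with 125 nM GST-E1A and 125 nM His-CtBP (5X stocks) in Tris pH 8.0, 300 mM NaCl, BSA, Tween 20, TCEP. Compounds preincubated 2 h at 37 deg C, then glutathione donor/nickel acceptor beads added for 1 h at 37 deg C in dark.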
An asterisk follows results filed as active; ? = inconclusive; . = no result shown. Cut-off read from the data, not from the text of the source, unless noted: active = activity change below about -65%; inconclusive = mostly about -30% to -63%; inactive = weaker than that. Unless noted, % is set by controls: 0 for no effect and ±100 for the full control effect.

SMILES | PI4K2A block | CCT modulator | Eya2 inh | Six1-Eya2 inh | CtBP-E1A inh
CCc1nnc(N/N=C/c2cccs2)n1N | ? | -43* | 2% | 1 | -1
Cc1cc(=O)[nH]c2nnc(SCC(=O)Nc3cc(C(F)(F)F)ccc3Cl)n12 | -58* | . | . | . | .
Cc1cc(C)cc(NC2=CC(c3cccc(F)c3)N(c3cc(C)cc(C)c3)C2=O)c1 (configuration not stated) | 2 | . | . | . | .
O=C(COc1ccc(Cl)cc1)Nc1ccccc1C(=O)OCc1cc(=O)n2ccsc2n1 | -1 | . | . | . | .
Cc1cccc(NCc2ccc(O)c3ncccc23)c1 | 0 | -1 | 4% | -80* | -86*
S=C(NCc1ccccn1)NN=Cc1ccccn1 | -1 | 2 | . | -91* | -4
CC[C@@H]([C@H](C)O)n1ncn(-c2ccc(N3CCN(c4ccc(OC[C@@H]5CO[C@@](Cn6cncn6)(c6ccc(F)cc6F)C5)cc4)CC3)cc2)c1=O | -4 | . | . | . | .
COc1ccc([N+](=O)[O-])cc1/C=N/NC(=O)CNC(=O)C(c1ccccc1)c1ccccc1 | -6 | -3 | -1% | -16 | -11
O=C(O)C1Nc2c(Cl)cc(Cl)cc2C2C=CCC12 (configuration not stated) | -12 | 1 | 3% | ? | -8
O=C(Cn1c(=O)c2sccc2n(Cc2cccc([N+](=O)[O-])c2)c1=O)NCCc1ccccc1 | 2 | -2 | 1% | -21 | 0
O=c1ccc(NS(=O)(=O)c2ccc(Cl)cc2)cn1Cc1ccc(Cl)c(Cl)c1 | -59* | 1 | -12% | -2 | -22
Cn1c(=O)c2sccc2n2c(CCCC(=O)Nc3ccc(Oc4ccccc4)cc3)nnc12 | -4 | . | . | . | .
Cc1cc(C(=O)C(=O)Nc2nncs2)c(C)n1-c1ccc(Cl)cc1 | -5 | . | . | . | .
COc1ccc(/C=N/Nc2nonc2N)cc1 | 1 | -1 | 12% | -1 | -1
CCc1ccc(S(=O)(=O)/N=C2\C=C(Nc3cccc(C(=O)O)c3)C(=O)c3ccccc32)cc1 | ? | 3 | -20% | ? | -75*
CC(=O)Nc1cc(-c2ccccc2F)cn2c(-c3ccccc3)cnc12 | 1 | -36* | . | -10 | -3
Cn1cccc1/C=C1\CCc2ccccc2C1=O | -56* | -2 | 3% | -25 | ?
COc1ccc(C2/C(=C(\O)c3ccc4c(c3)OCCO4)C(=O)C(=O)N2Cc2cccnc2)cc1 (configuration not stated) | -4 | -58* | -2% | 1 | .
CCOc1cc(CNc2ccc3c(c2)OCCO3)cc(Br)c1OCC | -7 | -1 | -18% | -67* | ?
COc1ccc(-c2cc3nc(C)cc(N)n3n2)cc1 | -88* | 2 | -5% | -20 | 1
CN1C(=O)c2cc(NC(=O)Nc3ccccc3)ccc2OC[C@H]2O[C@@H](CC(=O)Nc3cc(F)ccc3F)CC[C@@H]21 | -7 | . | . | . | .
O=[N+]([O-])c1cc([N+](=O)[O-])c2cccnc2c1Oc1ccccc1O | -15 | 1 | 3% | -65* | ?
Nc1ccc2ccccc2c1N=Nc1ccccc1 | -6 | 0 | . | -76* | -77*
CCOC(=O)c1sc(NC(=O)CNCc2ccccn2)c(C(=O)OCC)c1C | -10 | 0 | -23% | ? | -71*
CN1CCN(CCC(=O)N/N=C/c2cc([N+](=O)[O-])ccc2O)CC1 | -2 | 0 | -1% | -87* | -77*
SMILES | PI4K2A block | CCT modulator | Eya2 inh | Six1-Eya2 inh | CtBP-E1A inh
O=C(Nc1ccc2oc(-c3cc(Br)ccc3Cl)nc2c1)c1cc2ccccc2o1 | -9 | . | . | . | .
Cc1cccc(-c2nnc(SCCC(=O)O)o2)c1 | -60* | . | . | . | .
O=C(O)c1ccnc(C(=O)O)c1 | -5 | 0 | 32% | -69* | ?
Oc1c(C(Nc2ccccn2)c2ccccc2F)ccc2cccnc12 (configuration not stated) | 1 | . | . | . | .
CC(C)c1nc(N(C)S(C)(=O)=O)nc(-c2ccc(F)cc2)c1/C=C/[C@H](O)C[C@@H](O)CC(=O)O | 2 | . | . | . | .
CCCCn1cnc2c(=O)[nH]ccc21 | -7 | . | . | . | .

Source: PubChem
